Source: PubChem BioAssay (National Center for Advancing Translational Sciences (NCATS))
Compounds with a hit are over-represented: about 19% of the library has one in this group of screens.
HT1080-NT tox: kills 2HG-producing HT-1080-NT fibrosarcoma cells | HT-1080-NT fibrosarcoma viability, CellTiter-Glo ATP luminescence, 48 h | Potency, µM (doses to about 46.1 µM), for inactives: top-dose activity, negative = less viability, most hits filed as cytotoxic | hit rate 1.6% among 360,000;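 further: NT is the 2HG producing partner of a matched IDH1 knockdown line; potency means the concentration at half of the fitted maximal effect; 0% = DMSO-treated cells and -100% = media-only wells without cells; nearly all actives have a fitted effect of over 55% in size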
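750 cells/well, RPMI + 5% FBS; 2 h settle, compound pin-transfer, 48 h at 37 degrees C. CellTiter-Glo 10 min RT, luminescence. Normalized to DMSO and media-only wells.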
IL1B secr inh: blocks inflammasome-driven IL-1 beta release; THP-1 LPS/ATP IL-1B secretion, AlphaLISA, 16 h; active compounds read low; activity change, % at 57.5 µM; hit rate 4.7% among 360,000; AID 743279; in the data active means activity change below about -50%; inconclusive means mostly about -30% to -49%
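Secreted IL-1B measured by AlphaLISA bead assay after 16 h compound exposure of THP-1 cells; compounds (final up to 57.5 uM) added 1 h before LPS (250 ng/mL) and ATP (1.25 mM) stimulation; lower signal means less secretion.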
DT40 TDP1 CPT: growth inhibition of DT40 Tdp1-/-;hTDP1 cells with camptothecin (screen for TDP1 inhibitors); chicken DT40 Tdp1-/-;hTDP1 cells + 20 nM CPT, ATP luminescence, 48 h; Potency, µM (highest dose often 46.2 µM), for the others: top-dose activity change, negative = growth inhibition, most hits filed as inhibitors; hit rate 12% among 420,000; AID 686979; further: potency means the concentration at half of the fitted maximal effect; nearly all actives have a fitted effect of over 55% in size
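Chicken DT40 Tdp1-/- cells complemented with human TDP1, 400 cells/well, exposed to compounds plus 20 nM camptothecin for at least 48 h at 37 C; viability read as ATP content by CellTiter-Glo luminescence.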
HT1080 IDH1KD tx: toxicity to HT-1080 IDH1 knockdown cells (counter line). HT-1080 IDH1 knockdown viability, ATP luminescence, 48 h. Potency, µM (top dose mostly 46.1 µM), for the others: at the top dose activity, negative = toxicity, usual class: cytotoxic. hit rate 2% among 360,000. AID 686971;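 further: potency means the concentration at half of the fitted maximal effect; 0% = DMSO wells and -100% = cell-free medium wells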
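IDH1KD HT-1080 cells, 750/well, RPMI + 5% FBS; compound pinned after 2 h settling; 48 h, 37 °C; CellTiter-Glo luminescence; % activity normalised to DMSO and no-cell wells; curves fitted, classed by r2 and efficacy.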
TDP1 cell noCPT: qHTS for Inhibitors of human tyrosyl-DNA phosphodiesterase 1 (TDP1): qHTS in cells in absence of CPT. Potency, µM (series often up to 46.2 µM), for the others: top-dose activity change, negative = growth inhibition, hits mostly inhibitors. hit rate 15% among 420,000. AID 686978, 2013. DT40 Tdp1-/- hTDP1 cells, no CPT, ATP luminescence, 48 h; further: potency means the concentration at half of the fitted maximal effect; nearly all actives have a fitted effect of over 55% in size
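Growth kinetics read by CellTiter-Glo luminescence after ≥48 hr at 37 °C. Cells: DT40 Tdp1-/- stably carrying human TDP1, 400 per well, compound exposure in the absence of CPT (DMSO vehicle).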
Active calls of the source: *. Unless noted, the call rests on the fitted dose curve; in most records, active means well fitted curve in the direction sought with a large enough effect; inconclusive means small, poorly fitted or top-dose-only effect, or another doubt; inactive means no such curve, though single readings can be large; an effect the other way counts as inactive or inconclusive. Unless noted, on the % scale 0 is the no-effect control and ±100 the full control effect.

How did Cc1c(CCC(=O)NCCCn2ccnc2)c(=O)oc2c(C)c3occ(C(C)(C)C)c3cc12 do in these assays?
HT1080-NT tox: inconclusive; IL1B secr inh: -96.6*; DT40 TDP1 CPT: inconclusive; HT1080 IDH1KD tx: 18.4µM*; TDP1 cell noCPT: 20.6µM*

What do the screens show for `COC(=O)c1cccc(CC2(C)C(=O)Nc3ccc(OC(F)(F)F)cc32)c1` (configuration not stated)?
HT1080-NT tox: -14.5%; IL1B secr inh: 11.5; DT40 TDP1 CPT: inconclusive; HT1080 IDH1KD tx: inconclusive; TDP1 cell noCPT: inconclusive

How did CS(=O)(=O)Nc1cccc(-c2ccc3ncnc(Nc4ccccc4)c3c2)c1 do in these assays?
DT40 TDP1 CPT: inconclusive; TDP1 cell noCPT: 20.6µM*

How did CC(CCCN(C)C)C(Cc1ccccc1)c1ccccc1 (configuration not stated) do in these assays?
HT1080-NT tox: inconclusive; IL1B secr inh: -65.6*; DT40 TDP1 CPT: inconclusive; HT1080 IDH1KD tx: 16.4µM*; TDP1 cell noCPT: inconclusive

What do the screens show for `Cc1ccc(-n2nc(C(=O)N3CCC(C)CC3)c(=O)n(C)c2=O)cc1`?
DT40 TDP1 CPT: -8.0%; TDP1 cell noCPT: -16.5%

What do the screens show for `COc1cccc(NC(=S)N2CCN(C(c3ccccc3)c3ccccc3)CC2)c1`?
HT1080-NT tox: -3.0%; IL1B secr inh: -12.9; DT40 TDP1 CPT: -0.9%; HT1080 IDH1KD tx: -4.4%; TDP1 cell noCPT: -9.7%

How did CC(C)(C)NC(=O)C1Cc2ccccc2CN1 (configuration not stated) do in these assays?
HT1080-NT tox: -1.5%; IL1B secr inh: -10.4; DT40 TDP1 CPT: -8.8%; HT1080 IDH1KD tx: 0.0%; TDP1 cell noCPT: -6.5%

What do the screens show for `Cc1ccc(NC(=O)CN2C(=O)c3ccccc3C2=O)cc1`?
HT1080-NT tox: 12.0%; IL1B secr inh: 6.2; DT40 TDP1 CPT: -1.6%; HT1080 IDH1KD tx: 21.8%; TDP1 cell noCPT: 0.9%

How did COCCNc1nc(NCc2cccc(OC)c2)c2sc(-c3ccccc3)cc2n1 do in these assays?
HT1080-NT tox: inconclusive; IL1B secr inh: -112.0*; DT40 TDP1 CPT: 18.4µM*; HT1080 IDH1KD tx: inconclusive; TDP1 cell noCPT: 13µM*

How did O=C(Cc1ccc(-n2cccc2)cc1)NCc1ccccc1Cl do in these assays?
HT1080-NT tox: 8.2µM*; IL1B secr inh: -5.6; DT40 TDP1 CPT: 5.8µM*; HT1080 IDH1KD tx: 8.2µM*; TDP1 cell noCPT: 5.8µM*

Results for COCC(C)N1C(=O)Cc2c1nc(N)c1c(N)nc(N3CCN(c4ccccc4F)CC3)c(C#N)c21 (configuration not stated) ?
HT1080-NT tox: 4.0%; IL1B secr inh: inconclusive; DT40 TDP1 CPT: inconclusive; HT1080 IDH1KD tx: -19.3%; TDP1 cell noCPT: 25.9µM*

Results for CCCCNC(=O)C1(C)CCCCN1Cc1ccc2ccccc2c1 (configuration not stated) ?
HT1080-NT tox: -29.0%; IL1B secr inh: 0.0; DT40 TDP1 CPT: 23.1µM*; HT1080 IDH1KD tx: inconclusive; TDP1 cell noCPT: inconclusive

What do the screens show for `COc1ccc(NC(=O)CN(C)C2=NS(=O)(=O)c3ccccc32)cc1Cl`?
HT1080-NT tox: 6.0%; IL1B secr inh: -5.7; DT40 TDP1 CPT: -17.8%; HT1080 IDH1KD tx: 7.7%; TDP1 cell noCPT: -5.1%

How did Cc1ccc2c(c1)c1c(n2CC(O)CN2CCCCC2C)CCCC1 (configuration not stated) do in these assays?
HT1080-NT tox: 18.4µM*; IL1B secr inh: 0.0; DT40 TDP1 CPT: inconclusive; HT1080 IDH1KD tx: inconclusive; TDP1 cell noCPT: inconclusive

Results for CC(=O)C1=C(O)C(=O)N(c2ccc(Br)cc2)C1c1ccccc1[N+](=O)[O-] (configuration not stated) ?
HT1080-NT tox: -11.8%; IL1B secr inh: 8.5; DT40 TDP1 CPT: -3.3%; HT1080 IDH1KD tx: -1.9%; TDP1 cell noCPT: -3.6%

What do the screens show for `COc1cc2c(cc1OC)CN(C(=O)c1ccc(S(=O)(=O)N3CCCC3)cc1)CC2`?
HT1080-NT tox: 3.2%; IL1B secr inh: -17.4; DT40 TDP1 CPT: -9.3%; HT1080 IDH1KD tx: -1.0%; TDP1 cell noCPT: -7.3%
